FAS TE block: inhibitors of human fatty acid synthase thioesterase domain; P49327; recombinant FAS-TE, OMFH fluorogenic substrate, fluorescence endpoint; inhibition, % at 15 µM; actives 0.67% (n = 360,000); AID 602261;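 active = compounds whose normalised, plate-corrected inhibition of enzyme fluorescence in the single-dose primary screen is 50% or more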;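 note: 0% = DMSO with enzyme and 100% = substrate without enzyme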
NR3A LBD binder: modulators (binders) of human NR3A ligand-binding domain; Tm shift relative to glycine control, % at 25 µM; NR3A LBD differential scanning fluorimetry, Tm shift; 0% = protein alone, 100% = glycine-bound protein; AID 1259313; actives 2.5% (n = 340,000);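 active = melting temperature shift of at least 10% of the positive control shift, at one fixed dose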
MIN6 prolif: inducers of beta-cell replication in MIN6 cells; MIN6 cells proliferation, ATPlite luminescence, 48 h; cells starved in 0.2% serum; 100% = growth in 10% serum; proliferation, % at 10 µM; actives 0.29% (n = 330,000); AID 2380;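 active = compounds whose signal lies at least 3.5 SD above the mean of all wells on their plate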;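 note: 0% = DMSO-treated cells in low-serum medium and 100% = 10% serum control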
pCIP destab: lowers stability of the mouse p/CIP coactivator protein. F442A p/CIP-EGFP cells, EGFP fluorescence, 16 h. decrease of EGFP signal, % at 10 µM. Q05BA5. actives 0.01% (n = 290,000). AID 1984;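 active = EGFP signal decrease of at least 30% at 10 µM or well 3 SD below plate mean, unless failing retest; inactive = the rest, including hits failing retest or dose response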
Target sequence (Q05BA5 1-1403): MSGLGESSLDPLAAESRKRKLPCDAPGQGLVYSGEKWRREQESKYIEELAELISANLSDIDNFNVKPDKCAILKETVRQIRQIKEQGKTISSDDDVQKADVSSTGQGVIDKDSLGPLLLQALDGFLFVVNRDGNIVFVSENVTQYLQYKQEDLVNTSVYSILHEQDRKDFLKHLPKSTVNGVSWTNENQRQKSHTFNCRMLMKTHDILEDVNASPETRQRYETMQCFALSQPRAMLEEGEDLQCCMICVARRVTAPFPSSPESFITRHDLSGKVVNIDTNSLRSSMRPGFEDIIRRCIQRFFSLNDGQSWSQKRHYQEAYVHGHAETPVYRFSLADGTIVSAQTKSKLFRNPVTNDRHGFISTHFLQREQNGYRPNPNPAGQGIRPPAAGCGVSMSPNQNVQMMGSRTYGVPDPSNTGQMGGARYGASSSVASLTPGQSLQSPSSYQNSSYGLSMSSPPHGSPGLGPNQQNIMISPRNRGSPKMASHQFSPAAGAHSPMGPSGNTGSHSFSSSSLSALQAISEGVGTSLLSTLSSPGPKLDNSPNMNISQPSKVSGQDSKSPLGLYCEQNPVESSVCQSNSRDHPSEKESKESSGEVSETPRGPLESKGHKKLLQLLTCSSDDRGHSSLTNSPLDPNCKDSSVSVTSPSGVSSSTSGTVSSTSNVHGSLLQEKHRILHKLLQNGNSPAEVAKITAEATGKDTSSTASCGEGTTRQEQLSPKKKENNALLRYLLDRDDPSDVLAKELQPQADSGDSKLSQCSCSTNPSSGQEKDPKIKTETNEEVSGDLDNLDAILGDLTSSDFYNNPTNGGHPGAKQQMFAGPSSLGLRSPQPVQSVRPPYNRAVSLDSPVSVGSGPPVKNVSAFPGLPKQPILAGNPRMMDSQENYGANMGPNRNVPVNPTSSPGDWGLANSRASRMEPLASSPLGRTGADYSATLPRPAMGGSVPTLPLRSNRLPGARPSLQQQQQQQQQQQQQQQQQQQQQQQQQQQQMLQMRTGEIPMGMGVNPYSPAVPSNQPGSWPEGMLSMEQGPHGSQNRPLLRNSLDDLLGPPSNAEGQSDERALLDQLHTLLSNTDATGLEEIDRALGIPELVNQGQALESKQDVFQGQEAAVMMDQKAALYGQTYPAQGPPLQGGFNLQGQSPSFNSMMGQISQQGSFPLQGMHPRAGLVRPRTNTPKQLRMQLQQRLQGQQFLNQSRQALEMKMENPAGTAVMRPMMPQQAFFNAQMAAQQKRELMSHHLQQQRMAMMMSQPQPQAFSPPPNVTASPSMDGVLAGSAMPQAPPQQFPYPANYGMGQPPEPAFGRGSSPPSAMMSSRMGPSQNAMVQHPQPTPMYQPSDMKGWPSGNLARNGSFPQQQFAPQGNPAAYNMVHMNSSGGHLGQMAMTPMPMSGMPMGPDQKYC
MPTP inh: permeability transition pore inhibition | actives 1.4% (n = 360,000) | isolated mouse mitochondria, Ca2+ swelling absorbance, 30 min | AID 602449 | inhibition, % at 10 µM;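 active = inhibition of 50% or more, scaled per plate between neutral and stimulator controls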;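 note: 0% = DMSO wells given calcium and 100% = 1 mM EGTA wells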
* = called active by the depositor; . = no result shown. Only some compounds are listed: those with a hit (about 4.1% of all), similar ones and a draw of the others.

SMILES	FAS TE block	NR3A LBD binder	MIN6 prolif	pCIP destab	MPTP inh
COC(=O)c1c(NC(=O)c2ccco2)sc2c1CC(C)(C)NC2(C)C	-4	-1	-4	-11	-1
COc1cc(/C=C2\SC(=S)N(NC(=O)c3ccccc3O)C2=O)ccc1O	-2	11*	-6	-108	14
O=C(NCCc1ccncc1)Nc1cccc(Cl)c1	-4	-18	-1	-2	0
O=C1Nc2ccc(Br)cc2C12NNc1ccccc1O2 (stereo unspecified)	22	25*	-6	-16	4
Cc1csc2nc(O)c(C(=O)NCc3ccc4c(c3)OCO4)c(=O)n12	8	-2	-2	.	-2
COc1cc(C(=O)NNC(=O)C2CC2)cc(OC)c1OC	-7	15*	2	5	-1
C#CCOCCOCCOCCNc1nc(N2CCN(C(=O)CCCCCCCCCCNC(=O)[C@H](CCCCN)n3cc(C[C@@H](C)CC)nn3)CC2)nc(N2CCN(C(=O)CCCCCCCCCCNC(=O)[C@@H]([C@H](C)O)n3cc(C)nn3)CC2)n1	-152	11*	-8	.	-16
CCc1ccc(NC(=O)c2ccc(OC)c([N+](=O)[O-])c2)cc1	24	12*	0	-14	5
Nc1nc2c(ncn2[C@@H]2O[C@H](CNS(=O)(=O)c3cccnc3)[C@@H](O)[C@H]2O)c(=O)[nH]1	-2	.	.	.	0
CN1CCN(C(c2ccc(C(F)(F)F)cc2)c2cc(Cl)c3cccnc3c2O)CC1 (stereo unspecified)	.	.	0	-26	.
Nc1c(Cl)ncnc1N/N=C/c1ccc(O)cc1	-7	14*	-2	-1	1
Cc1cc(Br)cn2c(Cc3ccsc3)c(C(C)(C)C)nc12	0	.	.	.	0
O=C(N/N=C/c1cccc(Oc2ccccc2)c1)c1cccc(O)c1	9	10	-4	-10	0
O=C(O)c1ccc(CSc2nc(-c3ccc(Cl)cc3)cc(C(F)(F)F)n2)cc1	-40	38*	-4	-18	6
Cc1ccc(Cl)cc1NS(=O)(=O)Cc1ccccc1	5	-2	2	-2	2
C=Cc1cccc(NC(=O)c2ccc(NC(=O)c3ccco3)cc2)c1	11	31*	1	-6	-1
COc1cc(C(=O)OCC(=O)N2CCCC2=O)cc(OC)c1C	4	1	2	.	1
N#Cc1c(SCC(=O)Nc2nc3ccc(Br)cc3s2)sc2c(O)cc(=O)[nH]c12	8	18*	0	1	-1
COC(=O)c1ccc(NC(=O)Nc2ccc3c(c2)OCO3)cc1	4	24*	2	6	8
Oc1ccc(/C=C/c2ccc3ccccc3n2)cc1	2	19*	-6	-2	2
CCCc1ccc(C(C)NC(=S)NC2CCCCC2)cc1 (stereo unspecified)	18	-2	-8	-10	38
O=C(CCCN1C(=O)/C(=C/c2cccs2)SC1=S)NNC(=O)c1ccccc1O	7	12*	0	3	30
COc1ccc(C2CC(c3ccc(Cl)cc3)=NN2c2ccc(S(N)(=O)=O)cc2)cc1 (stereo unspecified)	23	37*	.	.	4
CCCCn1c(N)c(N(CC(C)C)C(=O)CSc2nnc(-c3ccc(Cl)cc3)o2)c(=O)[nH]c1=O	-11	10*	-5	.	0
COC(=O)C1CC(c2ccccc2)N(c2ccccc2)O1 (stereo unspecified)	3	.	.	.	0
SMILES	FAS TE block	NR3A LBD binder	MIN6 prolif	pCIP destab	MPTP inh
CCc1ccc2cc(F)cc(F)c2n1	-12	.	.	.	-3
COc1c2ccccc2nn1C(C)C	-9	.	.	.	0
O=C(O)CCC(=O)NN1C(=O)c2ccccc2NC1c1ccc(F)cc1 (stereo unspecified)	-4	1	0	-5	0
C[C@@H]1CCCCO[C@H](CN(C)C(=O)Nc2ccc3c(c2)OCO3)[C@@H](C)CN([C@H](C)CO)C(=O)c2cc(NS(=O)(=O)c3ccc(F)cc3)ccc2O1	0	.	.	.	0
CCOC(=O)C1(C)CCCN(C(=O)c2ccc(OC)cc2)C1 (stereo unspecified)	0	.	.	.	0
CC(=O)N/C(=C/c1ccc2c(c1)OCO2)C(=O)NCCO	-5	-3	-2	-7	-2

Screening results as filed in PubChem BioAssay.
